{"source": "PubChem BioAssay AID1159580", "about": "(chemical genetic matrix, 2015)", "assay": "chemical genetic growth profiling, strain panel (AID 1159580);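 also: tested at 20 µM; growth read once vehicle control cultures reached saturation at 30 °C; 1 = growth at the plate median or of vehicle wells; lower values mean less growth of the strain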", "conditions": "growth OD", "key": {"[1]": {"conditions": "S. cerevisiae deletion strains, locus YAL013W, strain DEP1, active compounds read low"}, "[2]": {"conditions": "S. cerevisiae deletion strains, locus YBR229C, strain ROT2, active compounds read low"}, "[3]": {"conditions": "S. cerevisiae deletion strains, locus YDL101C, strain DUN1, active compounds read low"}, "[4]": {"conditions": "S. cerevisiae deletion strains, locus YDR150W, strain NUM1, active compounds read low"}, "[5]": {"conditions": "S. cerevisiae deletion strains, locus YEL061C, strain CIN8, active compounds read low"}, "[6]": {"conditions": "S. cerevisiae deletion strains, locus YGR078C, strain PAC10, active compounds read low"}, "[7]": {"conditions": "S. cerevisiae deletion strains, locus YGR229C, strain SMI1, active compounds read low"}, "[8]": {"conditions": "S. cerevisiae deletion strains, locus YHR030C, strain SLT2, active compounds read low"}, "[9]": {"conditions": "S. cerevisiae deletion strains, locus YHR087W, strain rtc3, active compounds read low"}, "[10]": {"conditions": "S. cerevisiae deletion strains, locus YJR043C, strain POL32, active compounds read low"}, "[11]": {"conditions": "S. cerevisiae deletion strains, locus YJR075W, strain HOC1, active compounds read low"}, "[12]": {"conditions": "S. cerevisiae deletion strains, locus YLR039C, strain RIC1, active compounds read low"}, "[13]": {"conditions": "S. cerevisiae deletion strains, locus YLR058C, strain SHM2 (second series), active compounds read low"}, "[14]": {"conditions": "S. cerevisiae deletion strains, locus YLR085C, strain ARP6, active compounds read low"}, "[15]": {"conditions": "S. cerevisiae deletion strains, locus YLR262C, strain YPT6, active compounds read low"}, "[16]": {"conditions": "S. cerevisiae deletion strains, locus YML094W, strain GIM5, active compounds read low"}, "[17]": {"conditions": "S. cerevisiae deletion strains, locus YMR219W, strain ESC1, active compounds read low"}, "[18]": {"conditions": "S. cerevisiae deletion strains, locus YMR263W, strain SAP30, active compounds read low"}, "[19]": {"conditions": "S. cerevisiae deletion strains, locus YNL153C, strain GIM3, active compounds read low"}, "[20]": {"conditions": "S. cerevisiae deletion strains, locus YNL298W, strain CLA4 (second series), active compounds read low"}, "[21]": {"conditions": "S. cerevisiae deletion strains, locus YNL322C, strain KRE1, active compounds read low"}, "[22]": {"conditions": "S. cerevisiae deletion strains, locus YNR030W, strain Alg12, active compounds read low"}, "[23]": {"conditions": "S. cerevisiae deletion strains, locus YOL006C, strain TOP1, active compounds read low"}, "[24]": {"conditions": "S. cerevisiae deletion strains, locus YPL055C, strain LGE1, active compounds read low"}, "[25]": {"conditions": "S. cerevisiae deletion strains, locus YPL241C, strain CIN2, active compounds read low"}, "[26]": {"conditions": "S. cerevisiae deletion strains, locus YPR135W, strain CTF4, active compounds read low"}, "[27]": {"conditions": "S. cerevisiae strains, strain wild type, active compounds read low"}}, "note": "Screen size: about 5,500 compounds; about 2,000 (36%) were called active. About 18% were inconclusive and are not listed. This is one part of the list. Unmarked numbers belong to inactive results. Rule as the data show it: active = normalized growth mostly below about 0.91 (no sharp cut-off); inconclusive = no clear call, values can overlap the other calls; inactive = mostly above about 0.92."}
{"smiles": "COc1cccc(-c2nc(C#N)c(N)o2)c1", "values": [{"measurement": "normalized growth", "setting": "[1]", "result": 0.987}, {"measurement": "normalized growth", "setting": "[2]", "result": 0.996}, {"measurement": "normalized growth", "setting": "[3]", "result": 0.995}, {"measurement": "normalized growth", "setting": "[4]", "result": 0.983}, {"measurement": "normalized growth", "setting": "[5]", "result": 1.02}, {"measurement": "normalized growth", "setting": "[6]", "result": 0.996}, {"measurement": "normalized growth", "setting": "[7]", "result": "0.938 (active)"}, {"measurement": "normalized growth", "setting": "[8]", "result": 0.708}, {"measurement": "normalized growth", "setting": "[9]", "result": 1}, {"measurement": "normalized growth", "setting": "[10]", "result": 0.968}, {"measurement": "normalized growth", "setting": "[11]", "result": 0.992}, {"measurement": "normalized growth", "setting": "[12]", "result": 0.945}, {"measurement": "normalized growth", "setting": "[13]", "result": 0.99}, {"measurement": "normalized growth", "setting": "[14]", "result": 0.79}, {"measurement": "normalized growth", "setting": "[15]", "result": 0.979}, {"measurement": "normalized growth", "setting": "[16]", "result": 1.01}, {"measurement": "normalized growth", "setting": "[17]", "result": 0.989}, {"measurement": "normalized growth", "setting": "[18]", "result": 0.944}, {"measurement": "normalized growth", "setting": "[19]", "result": 0.987}, {"measurement": "normalized growth", "setting": "[20]", "result": 0.946}, {"measurement": "normalized growth", "setting": "[21]", "result": 1.01}, {"measurement": "normalized growth", "setting": "[22]", "result": 0.989}, {"measurement": "normalized growth", "setting": "[23]", "result": 0.796}, {"measurement": "normalized growth", "setting": "[24]", "result": 0.966}, {"measurement": "normalized growth", "setting": "[25]", "result": 0.953}, {"measurement": "normalized growth", "setting": "[26]", "result": 0.871}, {"measurement": "normalized growth", "setting": "[27]", "result": 0.958}]}
{"smiles": "c1cc2c(cc1N=C1SCC3CCCCN13)OCO2", "note": "(configuration not stated)", "values": [{"measurement": "normalized growth", "setting": "[1]", "result": 1}, {"measurement": "normalized growth", "setting": "[2]", "result": 1.01}, {"measurement": "normalized growth", "setting": "[3]", "result": 1.02}, {"measurement": "normalized growth", "setting": "[4]", "result": 1.05}, {"measurement": "normalized growth", "setting": "[5]", "result": 0.991}, {"measurement": "normalized growth", "setting": "[6]", "result": 1.01}, {"measurement": "normalized growth", "setting": "[7]", "result": 0.997}, {"measurement": "normalized growth", "setting": "[8]", "result": 1.05}, {"measurement": "normalized growth", "setting": "[9]", "result": 0.995}, {"measurement": "normalized growth", "setting": "[10]", "result": 1.03}, {"measurement": "normalized growth", "setting": "[11]", "result": 1.03}, {"measurement": "normalized growth", "setting": "[12]", "result": 0.983}, {"measurement": "normalized growth", "setting": "[13]", "result": 1}, {"measurement": "normalized growth", "setting": "[14]", "result": 0.932}, {"measurement": "normalized growth", "setting": "[15]", "result": 1.12}, {"measurement": "normalized growth", "setting": "[16]", "result": 0.973}, {"measurement": "normalized growth", "setting": "[17]", "result": 1}, {"measurement": "normalized growth", "setting": "[18]", "result": 1.01}, {"measurement": "normalized growth", "setting": "[19]", "result": 1.02}, {"measurement": "normalized growth", "setting": "[20]", "result": 0.974}, {"measurement": "normalized growth", "setting": "[21]", "result": 1}, {"measurement": "normalized growth", "setting": "[22]", "result": 1}, {"measurement": "normalized growth", "setting": "[24]", "result": 0.996}, {"measurement": "normalized growth", "setting": "[25]", "result": 0.953}, {"measurement": "normalized growth", "setting": "[26]", "result": 1.05}, {"measurement": "normalized growth", "setting": "[27]", "result": 1}]}
{"smiles": "NC(=S)COc1ccccc1Cl", "values": [{"measurement": "normalized growth", "setting": "[1]", "result": 0.998}, {"measurement": "normalized growth", "setting": "[2]", "result": 0.985}, {"measurement": "normalized growth", "setting": "S. cerevisiae deletion strains, locus YCL061C, strain MRC1, active compounds read low", "result": 1}, {"measurement": "normalized growth", "setting": "[3]", "result": 1}, {"measurement": "normalized growth", "setting": "S. cerevisiae deletion strains, locus YDL134C, strain PPH21, active compounds read low", "result": 0.981}, {"measurement": "normalized growth", "setting": "[4]", "result": 0.998}, {"measurement": "normalized growth", "setting": "[5]", "result": 0.931}, {"measurement": "normalized growth", "setting": "[6]", "result": 1.03}, {"measurement": "normalized growth", "setting": "[8]", "result": 0.794}, {"measurement": "normalized growth", "setting": "[9]", "result": 1.04}, {"measurement": "normalized growth", "setting": "S. cerevisiae deletion strains, locus YJL187C, strain SWE1, active compounds read low", "result": 0.983}, {"measurement": "normalized growth", "setting": "[10]", "result": 0.994}, {"measurement": "normalized growth", "setting": "[11]", "result": 1.01}, {"measurement": "normalized growth", "setting": "S. cerevisiae deletion strains, locus YKL190W, strain CNB1, active compounds read low", "result": 0.968}, {"measurement": "normalized growth", "setting": "[12]", "result": 0.796}, {"measurement": "normalized growth", "setting": "[13]", "result": 0.982}, {"measurement": "normalized growth", "setting": "[14]", "result": "0.624 (active)"}, {"measurement": "normalized growth", "setting": "[15]", "result": 0.887}, {"measurement": "normalized growth", "setting": "[16]", "result": 0.947}, {"measurement": "normalized growth", "setting": "[17]", "result": 0.982}, {"measurement": "normalized growth", "setting": "[18]", "result": 1.01}, {"measurement": "normalized growth", "setting": "[19]", "result": 0.971}, {"measurement": "normalized growth", "setting": "[20]", "result": "0.799 (active)"}, {"measurement": "normalized growth", "setting": "[21]", "result": 0.994}, {"measurement": "normalized growth", "setting": "[22]", "result": 0.95}, {"measurement": "normalized growth", "setting": "[23]", "result": "0.294 (active)"}, {"measurement": "normalized growth", "setting": "[24]", "result": 1.04}, {"measurement": "normalized growth", "setting": "[25]", "result": 0.891}, {"measurement": "normalized growth", "setting": "[26]", "result": 0.801}]}
